Experimental data reported in PubChem BioAssay (EPA / NIEHS).
Several values for one entry are separate records, joined by “and”; a condition that tells them apart may be missing. Identical values can stand only once. Inconclusive results are not listed. A structure can be active in one record and inactive in another. Activity calls are given as the source filed them. The calls were made as follows: active = hit-call score of the fitted dose curve at least 0.9, where 1 is the maximum; inconclusive = response in the unintended direction; inactive = score below 0.9.

Tests used:
[1] = system: chicken Androgen Receptor (AR), gene 422165; experiment: ATG_chAR_XSP2: Attagene TRANS-FACTORIAL Multi-Species (XSP2) HepG2 Assay for chicken Androgen Receptor (AR) (AID 2283819);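 also: hits raise reporter mRNA above DMSO so potency is for activation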
Outline: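 HepG2 cells transiently transfected with chicken AR–GAL4 chimeric reporter constructs, stimulated with 3 nM 6-alpha-fluorotestosterone plus 1.5 nM norgestrel, dosed 24 h. Reporter mRNA quantified by RT-PCR and capillary electrophoresis; gain of signal fitted versus DMSO.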

[2] = system: frog Estrogen Receptor (ER), gene 398734; experiment: ATG_frER1_XSP2: Attagene TRANS-FACTORIAL Multi-Species (XSP2) HepG2 Assay for frog Estrogen Receptor (ER) (AID 2283821);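 also: hits raise reporter mRNA above DMSO baseline so potency means agonist or activator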
Protocol: (§1) ATG_XSP2_multi-species_TRANS is a cell-based, multiplexed assay created by modifying the existing Attagene TRANS-FACTORIAL system to include a panel of nuclear receptors from some or all the following species: human (Homo sapiens), mouse (Mus musculus), frog (Xenopus laevis), zebrafish (Danio rerio), chicken (Gallus gallus), and turtle (Chrysemys picta). The ECOTOX-FACTORIAL format uses HepG2, a human liver cell line, with measurements taken at 24 hours after chemical dosing in a 24-well plate. Xsp2 included 3 nM 6-alpha-fluorotestosterone and 1.5 nM norgestrel to stimulate the androgen receptor.ATG_frER1_XSP2 is one of 29 assay components measured or calculated from the ATG_XSP2_multi-species_TRANS assay. It is designed to make measurements of mRNA induction, a form of inducible reporter, as detected with fluorescence intensity signals by Reverse transcription polymerase chain reaction (RT-PCR) and Capillary electrophoresis technology.The assay endpoint ATG_frER1_XSP2 was analyzed in the positive analysis fitting direction relative to DMSO as the negative control and baseline of activity. […] Furthermore, this assay endpoint can be referred to as a primary readout, because this assay has produced multiple assay endpoints where this one serves a reporter gene function. […]

[3] = system: zebrafish Estrogen Receptor (ER2b), gene 317733; experiment: ATG_zfER2b_XSP2: Attagene TRANS-FACTORIAL Multi-Species (XSP2) HepG2 Assay for zebrafish Estrogen Receptor (ER2b) (AID 2283823);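 also: fitted upward as reporter gain over DMSO so potency reflects activation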
Outline: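 In this multiplexed trans-activation format, HepG2 cells expressing exogenous NR-Gal4 fusions drive GAL4-UAS reporters. Exposure lasts 24 h, and reporter mRNA induction is read by RT-PCR with capillary electrophoresis detection.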

[4] = system: frog Androgen Receptor (AR), gene 399456; experiment: ATG_frAR_XSP2: Attagene TRANS-FACTORIAL Multi-Species (XSP2) HepG2 Assay for frog Androgen Receptor (AR) (AID 2283824);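 also: actives raise reporter signal above DMSO so AC50 reflects agonist-like induction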
Outline: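 HepG2 cells transiently transfected with GAL4-UAS reporter units and frog (Xenopus laevis) AR-Gal4 chimera; reporter mRNA measured 24 h after dosing by RT-PCR and capillary electrophoresis. Gain of signal fitted relative to DMSO baseline.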

[5] = target: Estrogen receptor (Homo sapiens) (UniProt P03372); experiment: ATG_hERa_XSP2: Attagene TRANS-FACTORIAL Multi-Species (XSP2) HepG2 Assay for human Estrogen Receptor (ERa) (AID 2283827)
Protocol: as §1, with “receptor.ATG_hERa_XSP2” for “receptor.ATG_frER1_XSP2”, “ATG_hERa_XSP2” for “ATG_frER1_XSP2”

[6] = system: frog Estrogen Receptor (ER2), gene 100174814; experiment: ATG_frER2_XSP2: Attagene TRANS-FACTORIAL Multi-Species (XSP2) HepG2 Assay for frog Estrogen Receptor (ER2) (AID 2283828)
Outline: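 Human liver HepG2, transient MRTU transfection (TRANS format, exogenous NR–Gal4). 24 h cpd exposure. Total RNA → RT → PCR → FAM label → HpaI cut → CE. Positive direction vs DMSO.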

[7] = target: Peroxisome proliferator-activated receptor gamma (Homo sapiens) (UniProt P37231); experiment: ATG_hPPARg_XSP2: Attagene TRANS-FACTORIAL Multi-Species (XSP2) HepG2 Assay for human Peroxisome Proliferator-activated Receptor gamma (PPARg) (AID 2283829);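 also: actives raise reporter mRNA above DMSO so AC50 reflects PPARg activation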
Outline: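 Multiplexed transactivation in transfected HepG2 liver cells. Gal4-chimeric receptor activity reported as induced reporter transcript after 24 h.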

[8] = target: mouse Peroxisome Proliferator-activated Receptor gamma (PPARg), Pparg (gene 19016) (UniProt P37238); experiment: ATG_mPPARg_XSP2: Attagene TRANS-FACTORIAL Multi-Species (XSP2) HepG2 Assay for mouse Peroxisome Proliferator-activated Receptor gamma (PPARg) (AID 2283830);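 also: hits are gains in reporter mRNA above DMSO so AC50 marks activation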
Outline: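 HepG2 cells transiently transfected with GAL4-UAS reporter units for chimeric NR-Gal4 proteins including mouse PPARg, exposed 24 h; medium contained 3 nM 6-alpha-fluorotestosterone and 1.5 nM norgestrel. Reporter mRNA quantified by RT-PCR, HpaI digestion and capillary electrophoresis, vs DMSO.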

[9] = ATG_M_19_XSP2: Attagene TRANS-FACTORIAL Multi-Species (XSP2) HepG2 Assay for M32 Transcription Factor (Internal Marker) (AID 2283822)
Protocol: as §1, with “receptor.ATG_M_19_XSP2” for “receptor.ATG_frER1_XSP2”, “technology.This” for “technology.The”, “endpoint, ATG_M_19_XSP2,” for “endpoint ATG_frER1_XSP2”, “secondary” for “primary”, “background control” for “reporter gene”

[10] = target: Nuclear receptor subfamily 1 group I member 2 (Mus musculus) (UniProt O54915); experiment: ATG_mPXR_XSP2: Attagene TRANS-FACTORIAL Multi-Species (XSP1) HepG2 Assay for mouse Pregnane X Receptor (PXR) (AID 2283831)
Outline: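 Human liver HepG2 cells expressing exogenous receptor-GAL4 chimeras were exposed to test chemicals for 24 h. Induction of reporter mRNA was scored as gain of fluorescence signal over DMSO controls.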

Measured: AC50

Chain of Peroxisome proliferator-activated receptor gamma (Homo sapiens) (P37231 whole entry, looked up, the tested form may be a part): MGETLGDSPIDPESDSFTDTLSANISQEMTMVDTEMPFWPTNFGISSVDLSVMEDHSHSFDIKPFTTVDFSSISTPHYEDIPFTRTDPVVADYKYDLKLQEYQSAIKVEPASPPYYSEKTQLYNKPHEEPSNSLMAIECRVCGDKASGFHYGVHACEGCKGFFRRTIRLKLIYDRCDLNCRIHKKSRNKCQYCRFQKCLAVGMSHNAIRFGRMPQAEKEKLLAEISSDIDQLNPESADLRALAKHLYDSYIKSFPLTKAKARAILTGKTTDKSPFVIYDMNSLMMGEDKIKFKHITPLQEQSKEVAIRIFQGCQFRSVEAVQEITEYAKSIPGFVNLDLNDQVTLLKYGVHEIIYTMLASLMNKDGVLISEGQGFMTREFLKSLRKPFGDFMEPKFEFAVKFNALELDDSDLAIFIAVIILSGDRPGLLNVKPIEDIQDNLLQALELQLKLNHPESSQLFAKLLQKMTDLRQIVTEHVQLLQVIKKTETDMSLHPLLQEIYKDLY
Chain of Estrogen receptor (Homo sapiens) (P03372 whole entry, looked up): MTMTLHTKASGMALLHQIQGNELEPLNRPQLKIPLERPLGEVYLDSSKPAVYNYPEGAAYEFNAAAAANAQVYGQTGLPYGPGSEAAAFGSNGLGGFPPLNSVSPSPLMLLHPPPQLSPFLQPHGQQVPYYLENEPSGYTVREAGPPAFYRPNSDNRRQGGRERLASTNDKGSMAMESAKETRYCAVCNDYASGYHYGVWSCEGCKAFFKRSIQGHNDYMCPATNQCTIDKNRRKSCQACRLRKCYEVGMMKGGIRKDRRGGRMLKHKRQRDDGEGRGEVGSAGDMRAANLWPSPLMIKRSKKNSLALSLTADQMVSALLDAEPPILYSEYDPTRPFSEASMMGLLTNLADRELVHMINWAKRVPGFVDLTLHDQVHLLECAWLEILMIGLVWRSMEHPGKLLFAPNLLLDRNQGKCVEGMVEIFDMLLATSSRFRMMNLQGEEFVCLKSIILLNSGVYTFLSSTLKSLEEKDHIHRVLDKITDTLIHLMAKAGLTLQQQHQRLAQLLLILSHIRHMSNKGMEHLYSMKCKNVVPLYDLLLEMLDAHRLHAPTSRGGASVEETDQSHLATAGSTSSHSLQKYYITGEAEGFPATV
Chain of mouse Peroxisome Proliferator-activated Receptor gamma (PPARg), Pparg (gene 19016) (P37238 whole entry, looked up, the tested form may be a part): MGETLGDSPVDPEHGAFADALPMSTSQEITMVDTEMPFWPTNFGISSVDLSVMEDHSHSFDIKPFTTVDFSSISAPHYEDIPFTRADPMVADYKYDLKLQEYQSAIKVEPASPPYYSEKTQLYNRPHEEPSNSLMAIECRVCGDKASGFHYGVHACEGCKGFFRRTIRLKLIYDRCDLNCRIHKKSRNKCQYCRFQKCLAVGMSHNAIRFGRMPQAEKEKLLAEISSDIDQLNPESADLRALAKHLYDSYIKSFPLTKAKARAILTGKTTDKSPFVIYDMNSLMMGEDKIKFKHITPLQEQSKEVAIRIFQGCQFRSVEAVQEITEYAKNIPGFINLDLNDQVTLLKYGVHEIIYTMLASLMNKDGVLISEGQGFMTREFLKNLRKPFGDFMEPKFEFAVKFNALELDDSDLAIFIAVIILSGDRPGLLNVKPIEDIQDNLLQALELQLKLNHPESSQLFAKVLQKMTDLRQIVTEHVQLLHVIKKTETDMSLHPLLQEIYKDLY
Chain of Nuclear receptor subfamily 1 group I member 2 (Mus musculus) (O54915 whole entry, looked up, the tested form may be a part): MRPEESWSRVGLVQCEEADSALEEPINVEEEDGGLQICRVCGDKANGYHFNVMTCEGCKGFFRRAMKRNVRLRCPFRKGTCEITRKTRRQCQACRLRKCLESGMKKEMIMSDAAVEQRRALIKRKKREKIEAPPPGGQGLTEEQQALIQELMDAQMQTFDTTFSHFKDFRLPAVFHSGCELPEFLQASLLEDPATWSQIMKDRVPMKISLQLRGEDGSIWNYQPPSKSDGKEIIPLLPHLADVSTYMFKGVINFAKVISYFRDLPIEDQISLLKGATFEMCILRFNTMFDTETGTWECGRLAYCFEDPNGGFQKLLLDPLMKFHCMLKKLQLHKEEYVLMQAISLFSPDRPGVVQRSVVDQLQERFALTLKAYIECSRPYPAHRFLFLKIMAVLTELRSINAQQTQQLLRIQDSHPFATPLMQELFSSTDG

O=C(c1ccc(O)cc1)c1ccc(O)cc1O
active: [1] 10 µM | [2] 3.84 µM | [3] 3.62 µM | [5] 3.48 µM | [6] 2.54 µM
inactive: [4] | [7] | [8]

COC(=O)c1c(C)cc(O)c(C)c1O
active: [2] 12.1 µM and 17.5 µM | [3] 39.7 µM and 71.2 µM | [5] 10.5 µM and 53.7 µM | [6] 27.7 µM and 27.2 µM | [7] 100 µM and 66.6 µM | [8] 64.5 µM | [10] 10.7 µM and 27.3 µM
inactive: [9] | [8]
